Screening results from PubChem.
Only a selection was taken, and hits are over-represented in it overall.
Pf Dd2 inh – inhibitors of Plasmodium falciparum Dd2 growth; Potency, µM (series often up to 28.9 µM), inactives show top-dose activity, negative = inhibition, most hits filed as inhibitors; 4.3% of 120,000 active; AID 1347417; P. falciparum Dd2 growth, SYBR Green, 72 h; active = well fitted inhibition curve with a large enough effect;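 also: plate controls were DMSO vehicle for no effect and reference drug for full effect; nearly all actives have a fitted effect of over 65% in size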
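Readout: SYBR Green fluorescence, 485 nm excitation, 535 nm emission, after ~16 h lysis at 37C. Before that, Dd2-infected red cells (2.5% hematocrit) grew 72 h with compound, 29 uM top final concentration.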
* hit, by the source's call; [ ] = another dose, or the depositor's remark. Potency is read from the fitted curve at half-maximal effect.

For Cc1cc(CNC(=O)Cc2nonc2C)c2[nH]c(-c3ccccc3)c(C)c2c1 the results were Pf Dd2 inh 2%.
Screening COc1cc(OC)c(NC(c2nnc(-c3ccccc3)o2)c2ccc(F)cc2Cl)cc1Cl (stereo not drawn) returned Pf Dd2 inh 6.3µM*.
COCCOc1ccnc(-c2noc([C@@H]3CCCN3C3CCN(C(C)=O)CC3)n2)c1 was read as Pf Dd2 inh -17%[44.1 µM].
`CCNc1cc(N2CCN(C3CCCCC3)CC2)c2noc3c2c1C(=O)c1ccccc1-3` gave Pf Dd2 inh 5µM*.
For CSCC(=O)N[C@H]1CCN2C(=O)c3cc(-c4cccc(C)c4C)ccc3NC(=O)[C@H]12 the results were Pf Dd2 inh inactive.
For CCCC1c2nccn2CCCN1C(=O)c1cn2ccccc2n1 (stereo not drawn) the results were Pf Dd2 inh inactive.
`COCc1cc(=O)n(CC(=O)Nc2ccc(OC)cc2)c(N2CCOCC2)n1` gave Pf Dd2 inh -17%.
CNC(=O)C1=NO[C@@H]2CN(CCc3ccccc3)C[C@H]12 was read as Pf Dd2 inh 47%[44.1 µM].
`CN1C(=O)C(c2ccccc2)CC12CCN(C(=O)c1ccccc1F)CC2` (stereo not drawn) gave Pf Dd2 inh 3%.
`CNC(=O)Nc1ccc(C)n(CC(=O)NCc2cccc(C)c2)c1=O` gave Pf Dd2 inh -5%.
For CN(c1cc(=O)c2ccnc(-c3ccc([S+](C)(=O)[O-])cc3)c2o1)C1CCOCC1 the results were Pf Dd2 inh inactive.
Screening O=C(NC1CC(=O)N(c2ccccc2)C1)c1ccc(S(=O)(=O)N2CCOCC2)cc1 (stereo not drawn) returned Pf Dd2 inh inactive.
`CCn1ccc(C(=O)NCC2Cn3cccc3CN2Cc2ccccc2)n1` (stereo not drawn) gave Pf Dd2 inh 14µM*.
For O=C(Cc1cccs1)Nc1ccc2c(N3CCCCC3)ncnc2c1 the results were Pf Dd2 inh 5µM*.
For Cn1c(=O)c2ccnn2c2ccc(C(=O)Nc3ccc(N4CCOCC4)cc3)cc21 the results were Pf Dd2 inh inactive.
Screening CCOc1ccc(NC(=O)Cn2c(=O)n(CCc3ccccc3)c(=O)c3c4c(sc32)CCCC4)cc1 returned Pf Dd2 inh 44%.
Screening O=C1CC(c2noc(-c3ccc4c(c3)OCO4)n2)CN1c1ccc(F)cc1 (stereo not drawn) returned Pf Dd2 inh 49%.
For Cc1ccc(C(=O)N(C)Cc2ccc(-c3ccccc3)cc2)cc1 the results were Pf Dd2 inh -9%[44.1 µM].
Cc1nn(-c2ccccc2)c(C)c1Cc1nc(C(C)C)no1 was read as Pf Dd2 inh -3%.
Cc1ccc2c(c1)N1C(=O)OC[C@@H]1CCN(S(C)(=O)=O)C2 was read as Pf Dd2 inh 3%[44.1 µM].
CCN(CC)CCn1c(=N)n(CC(O)COc2ccccc2C)c2ccccc21 (stereo not drawn) was read as Pf Dd2 inh 1.3µM*.
For O=C(O)c1cccc(C(=O)N2C[C@@H]3C[C@H](C2)c2ccc(NC(=O)c4cccs4)c(=O)n2C3)c1 the results were Pf Dd2 inh 16%.
`CC(C)NC(=O)Nc1ccc([C@H]2OCC(=O)N(CC(=O)N(C)C)[C@@H]2CO)cc1` gave Pf Dd2 inh 30%[44.1 µM].
Screening O=[N+]([O-])c1ccc(O)c(-c2ccnc3cc(-c4ccccc4)nn23)c1 returned Pf Dd2 inh 10µM*.
For Cc1ncc(CO)c2c1Oc1nc(-c3ccc(Cl)cc3)nc(SCC(=O)N3CCCCC3)c1C2 the results were Pf Dd2 inh 3.2µM*.
Screening c1ccc(-c2nnc3n2CCN(CC2CC2)C3)cc1 returned Pf Dd2 inh 9%[44.1 µM].
For CC(C)N1C[C@H](O)C[C@H]1c1nnc2n1CCN(C(=O)c1n[nH]c3ccccc13)CC2 the results were Pf Dd2 inh inactive.
Screening CN(C)[C@@H]1CN(Cc2ccc(Br)o2)CC[C@@H]1CNC(=O)C1CC1 returned Pf Dd2 inh inactive.
For COCCN1CCCN(C(=O)C2CCC2)c2ccccc21 the results were Pf Dd2 inh inactive.
`N#Cc1cccc(C(=O)N2CCc3c(n(Cc4ccccc4)n(-c4ccccc4)c3=O)C2)c1` gave Pf Dd2 inh inactive.
Screening c1cn(CCCN2CCCC2)c(-c2cc3n(n2)CCCNC3)n1 returned Pf Dd2 inh 0%.
Screening CCOc1ccc(S(=O)(=O)c2cn(Cc3ccccc3C)c3ccc(OC)cc3c2=O)cc1 returned Pf Dd2 inh 4.5µM*.
`CC1=C[C@@H](CN2CCN(CCO)CC2)[C@H](C(C)C)C[C@H]1Cc1nnc(-c2ccc([N+](=O)[O-])cc2)o1` gave Pf Dd2 inh 2.5µM*.
COCc1nc(CCNC(=O)C2CCC2)no1 was read as Pf Dd2 inh 83%.
COc1cccc(CCC(=O)NCCC2CCN(C(=O)Nc3ccc(C)cc3)CC2)c1 was read as Pf Dd2 inh inactive.
For O=C(C1CC1)N1CCc2cc(Br)cc(S(=O)(=O)N3CCN(c4ccccc4)CC3)c21 the results were Pf Dd2 inh 21%.
